Screening data as filed in PubChem.
sEH act: soluble epoxide hydrolase activators, primary screen, biochemical, human sEH; Bifunctional epoxide hydrolase 2 (Homo sapiens), P34913; purified human sEH enzymatic activity, activator screen; activation, % at 2 µM; 0.04% of 91,000 active; AID 717, 2007; in the data active = activation above about 37%
CYP2C19 activ: human CYP2C19 activators, primary screen, biochemical, luminescence; recombinant CYP2C19, luciferin-H EGE luminescence; stronger effect = higher value; 0 = fully inhibited enzyme, 1 = untreated enzyme; 96,000 tested, under 10 active; activation factor at 5 µM;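 active = activation factor of at least 2 at 5 µM in the primary screen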
Target sequence (P33261 whole entry, looked up): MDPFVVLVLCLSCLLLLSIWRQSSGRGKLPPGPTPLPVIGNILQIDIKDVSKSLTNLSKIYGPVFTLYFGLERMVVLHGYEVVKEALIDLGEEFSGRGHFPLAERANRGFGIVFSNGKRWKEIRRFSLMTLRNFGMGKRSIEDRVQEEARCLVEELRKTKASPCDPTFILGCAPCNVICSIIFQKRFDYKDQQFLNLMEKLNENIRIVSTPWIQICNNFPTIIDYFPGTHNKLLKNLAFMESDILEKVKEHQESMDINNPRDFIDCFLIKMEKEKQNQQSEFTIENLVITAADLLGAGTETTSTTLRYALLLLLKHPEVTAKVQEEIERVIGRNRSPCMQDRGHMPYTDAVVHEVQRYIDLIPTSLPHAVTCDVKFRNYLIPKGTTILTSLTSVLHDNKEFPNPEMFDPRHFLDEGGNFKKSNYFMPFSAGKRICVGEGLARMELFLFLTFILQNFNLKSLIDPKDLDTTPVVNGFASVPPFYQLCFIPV
sEH inh: soluble epoxide hydrolase inhibitors, primary screen, biochemical, human sEH; AID 707, 2007; 0.34% of 91,000 active; Bifunctional epoxide hydrolase 2 (Homo sapiens), P34913; recombinant human sEH enzymatic activity assay; inhibition, % at 2 µM; in the data active = inhibition above about 80%
CYP2C19 inhib: blockers of cytochrome P450 2C19 activity – biochemical, luminescence, ADME assay, primary screen; CYP2C19 Supersomes, luciferin-H EGE luminescence, 30 min; inhibition, % at 5 µM; 21% of 96,000 active;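 active = CYP2C19 inhibition above a set limit at 5 µM in the primary screen, cut at about 50% in these data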
CYP2C9 inhib: blockers of cytochrome P450 2C9 activity – biochemical, luminescence, ADME assay, primary screen; 20% of 96,000 active; inhibition, % at 5 µM; P11712; CYP2C9 Supersomes, luciferin-H conversion;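 active = blocking of liver enzyme CYP2C9 beyond about 50% at 5 µM, limit read from the data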
CYP2C9 act: human CYP2C9 activators, primary screen, biochemical, luminescence. activation factor at 5 µM. recombinant CYP2C9, luciferin-H conversion; stronger effect = higher value; factor 1 = untreated enzyme, 0 = blocked. Cytochrome P450 2C9 (Homo sapiens), P11712. 1.4% of 96,000 active;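 active = activation factor of 2 or more for CYP2C9 at a 5 µM dose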
Each line names hits and unclear results; the compound was inactive in the other large screens. In the library only some 27% were active in any assay of this set; here they are far more common.

Cc1cccc(NC(=O)CCCN2C(=O)c3ccccc3C2=O)n1	none
CCCCCCn1c(N(CC)CC)nc2c1c(=O)[nH]c(=O)n2C	none
N#CC1=C2SCN(Cc3ccco3)CN2C(=O)CC1c1c(F)cccc1Cl (configuration not stated)	none
NC(=O)c1ccc(-c2ccc(Br)cc2)o1	CYP2C19 inhib 51
O=C(CSc1ncn[nH]1)Nc1ccc2c(c1)OCCO2	none
N/C(=N\S(=O)(=O)c1ccc(Cl)s1)c1ccccc1	CYP2C19 inhib 97
CCn1c(SCc2c(F)cccc2Cl)nnc1-c1ccco1	CYP2C19 inhib 61
Cc1cc(C)n2nc(SCC#N)nc2n1	none (no result: CYP2C19 activ, CYP2C19 inhib, CYP2C9 inhib, CYP2C9 act)
COC(=O)CSc1nnc(CNc2ccc(Cl)cc2)n1Cc1ccccc1	CYP2C19 inhib 96.6, CYP2C9 inhib 92.3
CCC(C)NS(=O)(=O)c1ccc(S(=O)(=O)N2CCCC3(CCCCC3)C2)cc1 (configuration not stated)	CYP2C9 inhib 73.5
CC1(C)OC(=O)N(c2cccnc2)C1(C)O (configuration not stated)	none
CCCC(c1nnnn1C1CCCCC1)N1CCN(c2ncccn2)CC1 (configuration not stated)	CYP2C9 inhib 81 (no result: sEH act, sEH inh)
Cn1c(=O)c2cc(S(=O)(=O)NCCC(=O)NC3CCCCCCC3)ccc2n(C)c1=O	none
CCCCNc1cc(C)oc(=O)c1C(C)=O	none
Cc1ccc(CCNC(=O)C2CCCN(S(=O)(=O)c3cnc[nH]3)C2)cc1 (configuration not stated)	CYP2C19 inhib 87, CYP2C9 inhib 78
O=C(O)COc1ccc(/C=N/NC(=O)C2CCCN2S(=O)(=O)c2ccc(Cl)cc2)cc1 (configuration not stated)	none
COc1cc(NC2c3ncccc3C(=O)N2Cc2ccco2)cc(OC)c1 (configuration not stated)	none
Cn1c(N/N=C/c2ccccc2)nc2sc3c(c2c1=O)CCC3	none
Cc1ccc(/C=N/NC(=O)c2cccs2)cc1[N+](=O)[O-]	none
COc1ccc(NC(=O)N2CCC(c3nc(-c4cccs4)no3)CC2)cc1	sEH inh 90, CYP2C19 inhib 69, CYP2C9 inhib 55
Cc1cc(NC(=O)CSc2nc(C(C)C)nc3sc4c(c23)CCCC4)no1	CYP2C19 inhib 79.7, CYP2C9 inhib 75.6 (no result: sEH act, sEH inh)
CC(=O)c1cccc(NC(=O)Nc2cnn(Cc3ccc(Cl)cc3Cl)c2)c1	none
Cn1ncc(C#N)c1NC(=O)C1CC(c2ccc(Cl)cc2)=NO1 (configuration not stated)	CYP2C19 inhib 72.1
c1ccc(CCc2nn3c(Cc4ccccc4)nnc3s2)cc1	CYP2C19 inhib 80.4, CYP2C9 inhib 72.8
O=C(CSc1ncccn1)Nn1cnnc1	none (no result: sEH act, sEH inh)
CCCCCCC(c1c(C)n(C)n(-c2ccccc2)c1=O)c1c(C)n(C)n(-c2ccccc2)c1=O	none (no result: CYP2C19 activ, CYP2C19 inhib, CYP2C9 inhib, CYP2C9 act)
Cc1ccccc1C(=O)Nc1nnc(-c2ccc(F)cc2)o1	none
COc1ccc2[nH]cc(C3N4CC5(C)CN3CC(C)(C4)C5=O)c2c1 (configuration not stated)	none
CCN(C(=O)CSc1nc2cc(C(=O)OC)ccc2c(=O)n1Cc1ccco1)c1cccc(C)c1	CYP2C19 inhib 64, CYP2C9 inhib 92
CCOC(=O)CNC(=O)CSc1nc2cccnc2n1Cc1ccccc1	CYP2C19 inhib 80 (no result: sEH act, sEH inh)
Cc1nnc2c3ccccc3c(-c3ccccc3)nn12	none (no result: CYP2C19 activ, CYP2C19 inhib, CYP2C9 inhib, CYP2C9 act)
C=CCS/C(=N\n1cnc2ccccc2c1=O)N1CCCCC1	CYP2C9 inhib 51
COCCCn1c(C)nc2c(c1=O)c1nc3ccccc3nc1n2CCc1ccccc1	CYP2C9 inhib 80
CCCCSc1nnc(CSc2nc3nc(C)cc(C)n3n2)o1	none
O=S(=O)(c1ccc(S(=O)(=O)N2CCCN(Cc3ccccc3)C2)cc1)N1CCCCCC1	CYP2C19 inhib 72, CYP2C9 inhib 74
O=C1c2oc3ccc(Cl)cc3c(=O)c2C(c2ccccn2)N1CCCN1CCOCC1 (configuration not stated)	none (no result: sEH act, sEH inh)
CC(C)(O)C#Cc1ccc(C(=O)NCc2cccs2)s1	none
O=S(=O)(NCCSc1nc2ccccc2o1)c1ccccc1	CYP2C19 inhib 89.4, CYP2C9 inhib 72.9
Cc1cn(C(=O)C(C)N2C(=O)c3ccccc3C2=O)c(C)n1 (configuration not stated)	CYP2C19 inhib 50
COc1ccccc1NC(=O)c1oc2ccc(C)cc2c1C	CYP2C9 act 2
CCC(CC)C(=O)NCCNC(=O)C(CC)CC	none
COCCCn1c(SCC(=O)OC2CCCCC2)nnc1-c1cccs1	CYP2C19 inhib 85
CCCC(=O)c1ccc(N2CCN(C(=O)c3ccccc3Br)CC2)c(F)c1	none
Nc1cc(=O)nc(SCC(=O)NC2CCCCC2)n1-c1ccccc1	none
CC(C(=O)Nc1cccnc1)N1C(=O)C2C3C=CC(C3)C2C1=O (configuration not stated)	none
CCn1c(=O)c(=O)[nH]c2cc(C(=O)NC3CCCc4ccccc43)ccc21 (configuration not stated)	none (no result: sEH act, sEH inh)
O=C(OCCN1C(=O)c2ccccc2C1=O)c1cc(S(=O)(=O)N2CCOCC2)ccc1Cl	CYP2C19 inhib 78, CYP2C9 inhib 86
CCCCNC(=O)c1ccc(NS(=O)(=O)c2ccccc2)cc1	CYP2C9 inhib 93.4
CCOc1ccccc1-n1nnnc1SCC(=O)Nc1cc2oc3ccccc3c2cc1OC	CYP2C9 inhib 51
CN(C)CC(C)(C)CNS(=O)(=O)CC12CCC(CC1=O)C2(C)C (configuration not stated)	none
Cc1cc(F)ccc1NCc1cccnc1	CYP2C19 inhib 50.0
O=C(CN(Cc1ccccc1Cl)C(=O)c1ccc(CN2CCOCC2)o1)NCC1CCCO1 (configuration not stated)	none
Cc1[nH]n(-c2ccccc2)c(=O)c1CCOC(=O)c1cccc(C(F)(F)F)c1	CYP2C19 inhib 78
Cc1ccc(C)c(C(=O)COC(=O)c2ccc(Br)o2)c1	none
CCN1C(=O)CC(C(=O)O)SC1=Nc1ccc(OC)cc1 (configuration not stated)	none
O=C(Nc1ccccc1)OCCOc1ccccc1	CYP2C19 inhib 85
